These results are taken from PubChem BioAssay (Tox21).

Assay [1] in a line: qHTS assay to identify small molecule antagonists of the glucocorticoid receptor (GR) signaling pathway - cell viability counter screen (AID 720693). Also: nearly all actives have a fitted effect of over 55% in size.
A short description of assay [2]: qHTS assay for identifying genotoxic compounds that show differential cytotoxicity against isogenic chicken DT40 cell lines with known DNA damage response pathways - wild type cell line (AID 743012). Also: nearly all actives have a fitted effect of over 60% in size. Also: potency is read from the fitted curve at half-maximal effect. The method in brief:
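300 wt DT40 cells/well; cpd (DMSO) pintool-transferred after ~0.5 h at 37 C/5% CO2; 40 h incubation; CellTiter-Glo added, 30 min RT; luminescence read.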
On the technique in general: qHTS replaces the single test concentration by a dilution series.

Assay [3] can be described thus: qHTS assay for identifying genotoxic compounds that show differential cytotoxicity against isogenic chicken DT40 cell lines with known DNA damage response pathways - Rev3 mutant cell line (AID 743014). Also: nearly all actives have a fitted effect of over 55% in size. Also: potency is read from the fitted curve at half-maximal effect.
Assay [4] can be described thus: qHTS assay for identifying genotoxic compounds that show differential cytotoxicity against isogenic chicken DT40 cell lines with known DNA damage response pathways - Rad54/Ku70 mutant cell line (AID 743015). Also: nearly all actives have a fitted effect of over 60% in size. Also: potency is read from the fitted curve at half-maximal effect.
Assay [5] has as its target Androgen receptor (Homo sapiens) (UniProt P10275). As to the kind of experiment: qHTS assay to identify small molecule antagonists of the androgen receptor (AR) signaling pathway (AID 743035; active = well fitted inhibition curve with a large enough effect in the signal ratio in the repeat runs, not every such curve was filed as active; the % refers to the signal ratio; also: potency is read from the fitted curve at half-maximal effect). The method in brief:
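In this cell-based reporter screen, compounds were tested in concentration series against R1881-activated HEK293 cells expressing beta-lactamase under UAS control; after 16 h at 37C, FRET substrate was added and fluorescence read 2 h later.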

Assay [6] has the same target. As to the kind of experiment: qHTS assay to identify small molecule agonists of the androgen receptor (AR) signaling pathway using the MDA cell line (AID 743040; also: nearly all actives have a fitted effect of over 20% in size). The method in brief: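 Testing was done with the MDA-kb2 AR-luc line, a human breast carcinoma stably transfected with MMTV-luciferase containing AR and GR response elements. Cells were exposed 16 h at 37C before ONE-Glo luminescence detection.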

Assay [7] is described as follows: qHTS assay to identify small molecule antagonists of the androgen receptor (AR) signaling pathway using the MDA cell line - cell viability counter screen (AID 743041; also: nearly all actives have a fitted effect of over 45% in size; also: potency is read from the fitted curve at half-maximal effect). The method in brief: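 Compound exposure lasted 16 h at 37C in MDA-kb2 AR-luc cells stimulated with R1881. Protease-based CellTiter-Fluor reagent was applied for the final 30 min and fluorescence measured.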

Assay [8] has as its target Androgen receptor (Homo sapiens) (UniProt P10275). Nature of the assay: qHTS assay to identify small molecule antagonists of the androgen receptor (AR) signaling pathway using the MDA cell line (AID 743042; also: nearly all actives have a fitted effect of over 55% in size; also: potency is read from the fitted curve at half-maximal effect). The method in brief:
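MDA-kb2 breast carcinoma cells carrying MMTV-luciferase (AR/GR responsive) were co-treated with compounds and the agonist R1881 for 16 h at 37C. Inhibition read as ONE-Glo luminescence; CellTiter-Fluor fluorescence measured in parallel for cytotoxicity.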

A short description of assay [9]: qHTS assay to identify small molecule antagonists of the androgen receptor (AR) signaling pathway - cell viability counter screen (AID 743033; also: nearly all actives have a fitted effect of over 45% in size).
Assay [10] has as its target Androgen receptor (Homo sapiens) (UniProt P10275). Nature of the assay: qHTS assay to identify small molecule agonists of the androgen receptor (AR) signaling pathway (AID 743036; active = well fitted activation curve with a large enough effect in the signal ratio in the repeat runs, with a control signal flat, not every such curve was filed as active; the % refers to the signal ratio). The method, boiled down:
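AR-bla HEK293 cells, 2,000/well; 4 h preincubation 37C/5% CO2; compound (DMSO) 16 h at 37C; LiveBLAzer B/G FRET substrate 2 h RT; fluorescence intensity read-out.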

A number with no mark means an inactive call. Records with an inconclusive call do not appear. Active and inactive are the calls of the source. Unless noted, calls follow the shape of the dose curve; as a rule, active = well fitted curve in the direction sought with a large enough effect in the repeat runs; inconclusive = weak or mixed curves; inactive = no such curve, though single readings can be large; an effect the other way counts as inactive or inconclusive.
% is scaled to controls: 0 for no effect and ±100 for the full control effect.

Androgen receptor (Homo sapiens), sequence (P10275 whole entry, looked up): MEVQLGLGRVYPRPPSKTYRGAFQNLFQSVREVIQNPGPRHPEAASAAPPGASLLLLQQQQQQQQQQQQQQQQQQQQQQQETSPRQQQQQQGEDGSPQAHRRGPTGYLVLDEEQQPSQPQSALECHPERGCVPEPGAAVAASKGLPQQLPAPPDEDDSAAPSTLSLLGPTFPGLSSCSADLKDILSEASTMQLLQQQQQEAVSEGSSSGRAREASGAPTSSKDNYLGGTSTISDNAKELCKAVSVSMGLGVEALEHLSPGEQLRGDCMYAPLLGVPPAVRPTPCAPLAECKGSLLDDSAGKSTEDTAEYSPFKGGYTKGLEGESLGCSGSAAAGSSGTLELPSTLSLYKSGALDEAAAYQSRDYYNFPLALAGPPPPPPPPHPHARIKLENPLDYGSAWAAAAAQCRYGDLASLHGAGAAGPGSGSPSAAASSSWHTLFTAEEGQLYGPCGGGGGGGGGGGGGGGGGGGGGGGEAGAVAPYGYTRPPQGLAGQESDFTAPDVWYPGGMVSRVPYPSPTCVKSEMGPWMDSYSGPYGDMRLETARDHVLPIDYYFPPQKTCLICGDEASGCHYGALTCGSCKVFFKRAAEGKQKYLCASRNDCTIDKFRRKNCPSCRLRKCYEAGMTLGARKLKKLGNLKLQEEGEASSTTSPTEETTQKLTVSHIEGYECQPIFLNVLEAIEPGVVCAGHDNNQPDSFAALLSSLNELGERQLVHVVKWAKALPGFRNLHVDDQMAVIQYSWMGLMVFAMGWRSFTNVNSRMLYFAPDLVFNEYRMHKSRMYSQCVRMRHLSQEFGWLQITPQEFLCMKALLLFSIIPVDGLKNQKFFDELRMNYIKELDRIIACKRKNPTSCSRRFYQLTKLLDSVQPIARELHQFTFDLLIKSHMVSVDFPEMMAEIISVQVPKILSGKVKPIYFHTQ

Consider `Cc1ccc(S(=O)(=O)N[C@@H](CCCCN)C(=O)CCl)cc1`, for which, in [1], the Potency entry is “inactive”. The Potency in assay [2] was 5.96 µM (active); in assay [3], 10.6 µM (active); in [4], 10.6 µM (active); in assay [5], 21.3 µM (active); in assay [7], 21.1 µM (active); in [8], 23.7 µM (active). Further, in assay [6], the compound was called inactive.
On to `CN=CNc1ccc(C)cc1C`, for which the Potency entry in [1], in [2], in [3], in assay [4], in assay [9] and in [7] was “inactive” throughout.
Regarding `CCC1(c2ccccc2)CCC(=O)NC1=O` (centres undefined), the Potency entry in [1], in [2], in assay [4], in [9], in assay [5] and in assay [7] was “inactive” throughout. Moreover, in assay [8], the Potency result is “inactive”. The outcome in assay [10] and in assay [6] was inactive.
On to `O=C(CCl)NCO`, for which the Potency entry in assay [1], in [2], in [3], in assay [4] and in [7] was “inactive” each time.
Take `CC(C)(C1CCC(O)CC1)C1CCC(O)CC1` (centres undefined): the Potency entry in assay [1], in assay [2], in [4], in assay [9] and in [7] was “inactive” each time.
For `C=CC=O`, the Potency entry in assay [1], in [2], in [3], in assay [4], in assay [9] and in assay [7] was “inactive” each time.
In the case of `N#CN=C1SCCN1Cc1ccc(Cl)nc1`, the Potency entry in assay [1], in assay [2], in assay [3], in [9] and in assay [7] was “inactive” each time.
On to `O=C(Cl)CCl`, for which the Potency entry in assay [1], in assay [2], in [4], in assay [9] and in [7] was “inactive” in each case.
For the compound `CNC(=O)O/N=C(/CSC)C(C)(C)C`, the Potency result in assay [1], in [2], in assay [4], in [9], in assay [5] and in assay [7] was “inactive” in each case. In addition, the Potency entry in assay [8] was “inactive”. Also, the result in [10] and in assay [6] was inactive.
For `CCCCCCC1CCOC1=O` (centres undefined), the Potency result in assay [1], in [2], in assay [3], in assay [4], in assay [9] and in assay [7] was “inactive” each time.
Take `O=C(Cl)c1ccccc1`: the Potency entry in assay [1], in assay [2], in [3], in assay [4], in assay [9] and in [7] was “inactive” each time.
For the compound `CS(=O)(=O)c1ccc(C(=O)C2C(=O)CCCC2=O)c(Cl)c1COCC(F)(F)F`, the Potency entry in assay [1], in [2], in assay [4], in assay [9] and in [7] was “inactive” throughout.
With `BrCC1CO1` (centres undefined), the Potency result in [1], in assay [2], in assay [4], in assay [9] and in assay [7] was “inactive” each time. Also, the Potency in assay [3] was 61.4 µM (active).
Regarding `Nc1c(Cl)c(F)nc(OCC(=O)O)c1Cl`, the Potency entry in [1], in assay [2], in [4], in assay [9], in assay [7] and in assay [8] was “inactive” each time. Further, the call in [6] was inactive.
Regarding `Clc1nc(Cl)nc(Nc2ccccc2Cl)n1`, the Potency entry in assay [1], in [2], in assay [4] and in assay [9] was “inactive” in each case.
`CC1NCCOC1c1ccccc1` (centres undefined): the Potency result in [1], in assay [2], in [3], in [4], in [9] and in [7] was “inactive” throughout.
Take `NC(=O)CS(=O)C(c1ccccc1)c1ccccc1` (centres undefined): the Potency result in assay [1], in assay [2], in assay [3], in assay [4], in assay [9] and in [7] was “inactive” each time.
`Oc1ccc(Cc2ccc(O)cc2)cc1`: the Potency result in [1], in assay [2], in [3], in assay [4], in assay [9] and in [7] was “inactive” in each case.
Consider `CCOC(=O)C(SP(=S)(OC)OC)c1ccccc1` (centres undefined), for which the Potency entry in assay [1], in assay [2], in assay [3], in assay [4], in assay [9] and in assay [7] was “inactive” each time.
Regarding `CC(C)(C)NC[C@H](O)c1ccc(O)cc1Cl`, the Potency entry in assay [1], in assay [2], in assay [3], in assay [4], in [9] and in assay [7] was “inactive” throughout.
As for `Brc1c(Br)c(Br)c(Br)c(Br)c1Br`, the viability change, negative = cytotoxic in assay [1] is -0.032% [at 7.04 µM]; in [7] it was 1.47% [at 8.47 µM]. For the same compound, the activity change, negative = cytotoxicity was -12.6% [at 8.52 µM] in assay [2], 8.63% [at 8.55 µM] in [4] and -0.0996% [at 7.04 µM] in assay [9]. The activity, negative = cytotoxicity in assay [3] is 4.56% [at 8.53 µM].
With `CCOP(=O)(CN(CCO)CCO)OCC`, the Potency entry in assay [1], in assay [2], in assay [3], in assay [4], in assay [9] and in [7] was “inactive” in each case.
Consider `CC(C)(C)C(=O)C(Cl)Cl`, for which the Potency entry in assay [1], in [2], in assay [3], in assay [4], in [9] and in assay [7] was “inactive” throughout.
`COc1cc(CC(C)N)cc(OC)c1OC` (centres undefined): the Potency result in assay [1], in assay [2], in assay [4] and in [9] was “inactive” in each case.
Take `Cc1ccc(-c2nc3ccc(C)cn3c2CC(=O)N(C)C)cc1`: the Potency entry in assay [1], in [2], in [3], in assay [4], in assay [9] and in assay [7] was “inactive” each time.
On to `CC(=NC#N)N(C)Cc1ccc(Cl)nc1`, for which the Potency result in [1], in assay [3], in assay [4], in assay [9] and in assay [7] was “inactive” in each case.
With `ClCC1CO1` (centres undefined), the Potency result in [1], in assay [2], in assay [4], in [9] and in assay [7] was “inactive” in each case.
Consider `CC(O)CCl` (centres undefined), for which the Potency result in assay [1], in assay [3], in [4], in assay [9] and in assay [7] was “inactive” each time.
For the compound `CC(C)[N+](C)(CCC(C(N)=O)(c1ccccc1)c1ccccc1)C(C)C`, the Potency result in assay [1], in [2], in [4], in assay [9] and in assay [7] was “inactive” throughout.
`O=C1CC(=O)NC(=O)N1`: the Potency result in assay [1], in [2], in assay [4], in assay [9] and in [7] was “inactive” in each case.
On to `CN(C)C(=O)Oc1cc(OC(=O)N(C)C)cc(C(O)CNC(C)(C)C)c1` (centres undefined), for which the Potency result in [1], in [3], in [4], in assay [9], in assay [5] and in [7] was “inactive” each time. For the same compound, the Potency result in [8] was “inactive”. The compound was classed as inactive in [10] and in assay [6].
